# The whole screen tested about 310,000 compounds, of which about 14,000 (4.5%) showed an effect of 50% or more. Effects have a minus sign here. What follows is part of a selection rich in strong results, with near analogues and random picks from the rest.
# Biological target: human ether-à-go-go-related gene (hERG) potassium channel (human, UniProt Q12809)
# Experiment: primary screen, population patch clamp on CHO cells stably expressing hERG; higher = less effect of the substance
# 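Also: peak tail current of the secondary pulse compared with the same well before compound.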
# Sequence of human ether-à-go-go-related gene (hERG) potassium channel (Q12809 whole entry, looked up): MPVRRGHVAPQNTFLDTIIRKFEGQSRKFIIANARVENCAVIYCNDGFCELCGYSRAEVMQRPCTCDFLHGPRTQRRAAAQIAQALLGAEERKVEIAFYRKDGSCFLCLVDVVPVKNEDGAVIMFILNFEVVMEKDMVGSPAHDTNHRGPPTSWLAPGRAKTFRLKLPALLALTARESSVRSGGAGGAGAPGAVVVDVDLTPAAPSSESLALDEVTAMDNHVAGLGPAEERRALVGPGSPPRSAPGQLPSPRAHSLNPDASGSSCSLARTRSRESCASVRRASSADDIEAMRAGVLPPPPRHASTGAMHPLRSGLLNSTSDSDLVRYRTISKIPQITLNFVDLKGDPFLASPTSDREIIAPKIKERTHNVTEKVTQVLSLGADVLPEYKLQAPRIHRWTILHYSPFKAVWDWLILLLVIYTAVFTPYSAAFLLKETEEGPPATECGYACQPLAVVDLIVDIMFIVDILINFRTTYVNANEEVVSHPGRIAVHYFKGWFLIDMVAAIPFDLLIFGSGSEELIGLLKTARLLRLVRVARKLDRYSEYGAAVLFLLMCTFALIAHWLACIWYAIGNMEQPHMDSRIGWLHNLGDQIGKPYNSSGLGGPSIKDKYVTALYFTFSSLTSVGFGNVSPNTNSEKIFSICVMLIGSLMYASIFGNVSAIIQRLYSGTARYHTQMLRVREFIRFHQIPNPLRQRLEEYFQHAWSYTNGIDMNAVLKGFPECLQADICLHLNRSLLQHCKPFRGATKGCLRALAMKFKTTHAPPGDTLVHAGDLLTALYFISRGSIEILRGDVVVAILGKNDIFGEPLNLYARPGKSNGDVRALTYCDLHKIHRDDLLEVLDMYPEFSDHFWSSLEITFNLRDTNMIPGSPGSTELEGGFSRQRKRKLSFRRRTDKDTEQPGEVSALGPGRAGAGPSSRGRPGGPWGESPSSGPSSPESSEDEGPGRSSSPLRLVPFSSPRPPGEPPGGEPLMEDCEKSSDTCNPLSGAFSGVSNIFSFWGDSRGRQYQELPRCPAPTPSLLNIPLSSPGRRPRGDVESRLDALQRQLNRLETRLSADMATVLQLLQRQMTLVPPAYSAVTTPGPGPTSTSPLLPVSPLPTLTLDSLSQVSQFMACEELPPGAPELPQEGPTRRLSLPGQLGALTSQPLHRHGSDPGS
row,Structure (SMILES),"hERG current change (%, negative = inhibition) at 10uM [%]"
1,CS(=O)(=O)c1ccc(Cl)c(NC(=O)CSc2nc3ccccc3c(=O)n2CCCN2CCOCC2)c1,-47.7
2,CCC(=O)N1CCN(c2ccc(Cl)cc2NC(=O)c2ccc([N+](=O)[O-])o2)CC1,-21
3,Cc1ccc2nc3c(c(Nc4ccc(O)cc4)c2c1)CCC3.Cl,-21.2
4,COc1ccccc1NC(=O)/C(=C\c1cccnc1)NC(=O)c1ccc(C)cc1,-71.9
5,CSc1ncccc1C(=O)NCCc1ccccc1,7.94
6,CC(C)CNC(=O)CCc1nc(-c2ccccc2)no1,10.4
7,COc1ccc(N2CCN(CCC(O)c3ccc4ccccc4c3)CC2)cc1 (stereo not drawn),-68.3
8,CCOC(=O)c1c(CN2CCCCC2)n(C)c2cc(Br)c(O)cc12,-68.2
9,Cc1ccc(Cc2c(C)nc3nc(SCC(=O)NCCCN4CCCCC4)nn3c2C)cc1,-42.7
10,CCOC(=O)c1sc(S(C)(=O)=O)c2c1CCc1conc1-2,8.59
11,O=C(c1ccc2ccccc2n1)N1CCN(c2ccccc2)CC1,-3.81
12,COc1ccc2nc(N3CCCC(C(=O)NCCCN4CCN(C)CC4)C3)sc2c1 (stereo not drawn),1.67
13,COc1ccc(NC(=O)CCS(=O)(=O)c2ccc3c(c2)CCCN3C(C)=O)cc1,9.92
14,CC1=NN(C(C#N)c2ccc(F)cc2)C(c2ccccc2)C1 (stereo not drawn),4.44
15,Cl.OCCN(Cc1ccccc1)CC(O)COc1ccc(-c2ccccc2)cc1 (stereo not drawn),-28.3
16,CCC(C)c1ccc(NC(=O)COc2c(F)c(F)c(C(F)(F)F)c(F)c2F)cc1 (stereo not drawn),-57.4
17,CCOC(=O)CSc1nc2c(sc3ccc([N+](=O)[O-])cc32)c(=O)n1Cc1ccco1,-32.4
18,CCN1CCN(CCC(=O)Nc2ccccc2)CC1,8.58
19,CN1CCc2cc(Cl)c(O)cc2[C@@H](c2ccccc2)C1.Cl,-56
20,O=C(NCCC(=O)N1CCN(c2cccc(Cl)c2)CC1)c1ccc(Br)cc1,-55
21,CCOC(=O)c1[nH]c(C)c(C(=O)N(C)C)c1C,4.87

row,Structure (SMILES),"hERG current change (%, negative = inhibition) at 10uM [%]"
1,C=CCN1C(=O)c2ccc(C(=O)N(CC)CC(=O)Nc3ccc(OC)cc3)cc2C1=O,-20
2,CNC(=S)N/N=C(\C)c1ccc2c(c1)OCCO2,9.21
3,COc1ccccc1S(=O)Cc1ccc(C(=O)NCCc2ccc(Cl)cc2)o1 (stereo not drawn),-65.4
4,COc1ccc(NC(=O)C(=O)NCCN2CCN(C(=O)c3cccc(Br)c3)CC2)cc1,-31
5,CC(C)CCn1c(CN(C)Cc2ccccc2)nc2c1c(=O)n(C)c(=O)n2C,-43.9
6,CNS(=O)(=O)c1cccc(C(=O)NCC2(N3CCOCC3)CCCCC2)c1,9.92
7,COc1ccc(CN2CN(C3CCCC3)CSC2=S)cc1,2.66
8,COc1ccc(CCNC(=O)CS(=O)Cc2nc(-c3ccccc3F)oc2C)cc1OC (stereo not drawn),13
9,CCCCOc1cccc(C(=O)NC(=S)Nc2cccc(NC(=O)c3ccccc3Cl)c2)c1,-8.49
10,C/C(N)=C(/C#N)C(=O)COC(=O)CC1CCCC1,-2.15
11,N=c1c2c(-c3ccccc3)c(-c3ccccc3)n(Cc3ccco3)c2ncn1Cc1ccccc1,-69.3
12,Cc1cccc(Nc2nc(-c3ccccn3)cs2)n1,12.9
13,CCOCCCNC(=O)c1cn(CC)c2ccc(S(=O)(=O)N3CCC(C)CC3)cc2c1=O,-22.6
14,CCOC(=O)N1CCC(NC(=O)COc2cc(=O)n(C)c3ccccc23)CC1,6.6
15,COc1ccc(C(=O)C2CCCN(Cc3cccc4c3OCO4)C2)cc1OC (stereo not drawn),-73.8
16,Cc1ccc(C)c(NC(=O)[C@@H]2CCCN2S(=O)(=O)c2ccccc2F)c1,10.9
17,O=C(Nc1ccncc1)c1cc2ccccc2cc1O,5.89
18,Cn1c(=O)c2c(nc(CN3CCN(c4ccccc4)CC3)n2CCc2ccccc2)n(C)c1=O,-33.7
19,Cc1cccn2c(CN[C@@H]3CCCC[C@H]3c3ccccc3)c(C(=O)N3CCOCC3)nc12,-12.9
20,O=C1CC(N(O)c2ccccc2)C(=O)N1c1cc(Cl)cc(Cl)c1 (stereo not drawn),16.2
21,CC1(C)Cc2c(sc3c2c(=N)n(Cc2ccco2)c(=O)n3Cc2ccccc2)CO1,-12.5
